TMEM16A inh – inhibitors of mouse TMEM16A calcium-activated chloride channel | Q8BHY3 | HEK293 TMEM16A/YFP iodide influx fluorescence, ionomycin | normalized B-score (activity score, 25-100; higher = stronger inhibition) at 10 µM | 310,000 tested, 1.2% active | AID 588511;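 active = ratio plate-corrected score three or more library SD toward inhibition, starting fluorescence score within five deviations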;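 also: score derived from kinetic fluorescence span divided by baseline fluorescence per well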
TLR9-MyD88 block – inhibitors of human TLR9-MyD88 binding. Q9NR96+Q99836. CHO BLA complementation TLR9-MyD88, CCF4 FRET ratio. inhibition, % at 4.98 µM. 340,000 tested, 0.21% active. AID 504734;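 active = inhibition above the mean over all tested compounds plus 3 SD, cut at about 21% in these data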
TLR4 MyD88 comp – blocks binding of human TLR4 to MyD88 | O00206+Q99836 | HeLa CL3-4 TLR4/MyD88 BLA complementation, FRET ratio | inhibition, % at 8.4 µM | 200,000 tested, 0.18% active; in the data active = inhibition above about 25%
Target sequence (O00206 whole entry, looked up): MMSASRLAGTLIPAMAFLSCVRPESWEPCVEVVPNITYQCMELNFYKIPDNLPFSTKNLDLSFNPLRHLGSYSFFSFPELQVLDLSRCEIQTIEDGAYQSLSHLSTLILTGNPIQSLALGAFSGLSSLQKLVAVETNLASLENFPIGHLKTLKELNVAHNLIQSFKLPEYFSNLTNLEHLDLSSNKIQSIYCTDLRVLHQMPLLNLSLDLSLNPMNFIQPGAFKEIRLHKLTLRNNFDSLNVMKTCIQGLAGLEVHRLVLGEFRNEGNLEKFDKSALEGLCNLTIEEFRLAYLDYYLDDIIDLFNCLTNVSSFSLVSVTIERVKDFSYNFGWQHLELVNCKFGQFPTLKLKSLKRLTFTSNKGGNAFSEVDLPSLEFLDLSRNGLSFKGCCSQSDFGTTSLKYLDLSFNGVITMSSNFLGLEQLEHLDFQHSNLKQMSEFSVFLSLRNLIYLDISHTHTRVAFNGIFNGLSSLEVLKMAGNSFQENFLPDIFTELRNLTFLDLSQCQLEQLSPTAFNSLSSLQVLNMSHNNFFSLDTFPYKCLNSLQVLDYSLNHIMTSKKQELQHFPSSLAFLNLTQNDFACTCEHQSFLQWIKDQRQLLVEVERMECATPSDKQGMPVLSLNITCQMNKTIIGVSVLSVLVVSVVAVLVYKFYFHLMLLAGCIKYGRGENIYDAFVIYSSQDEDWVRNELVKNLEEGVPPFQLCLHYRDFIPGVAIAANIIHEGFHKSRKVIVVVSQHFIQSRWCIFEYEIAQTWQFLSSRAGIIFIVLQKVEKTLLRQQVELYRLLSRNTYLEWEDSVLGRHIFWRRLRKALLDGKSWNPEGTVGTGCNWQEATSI
Target sequence (Q99836 whole entry, looked up): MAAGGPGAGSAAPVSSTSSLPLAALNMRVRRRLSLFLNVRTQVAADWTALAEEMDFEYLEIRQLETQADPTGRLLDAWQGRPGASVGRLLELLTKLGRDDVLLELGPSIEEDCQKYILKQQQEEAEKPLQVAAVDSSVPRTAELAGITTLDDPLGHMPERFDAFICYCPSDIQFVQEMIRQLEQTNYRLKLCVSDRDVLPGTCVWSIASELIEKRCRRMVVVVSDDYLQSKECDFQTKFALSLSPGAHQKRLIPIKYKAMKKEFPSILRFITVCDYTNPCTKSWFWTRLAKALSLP
HTR2A ag – agonists of mouse serotonin 5-HT2A receptor (HTR2A); P35363; CHO-K1 mHTR2A beta-arrestin complementation, luminescence; percent of 30 µM serotonin response; activation, % at 7.6 µM; 360,000 tested, 0.66% active;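 active = activation above a run cutoff, the mean activation of all tested compounds plus 3 SD, cut at about 14% in these data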
NOD2-RIPK2 inh – blocks binding of human NOD2 to RIPK2; CHO BLA complementation NOD2-RIPK2, CCF4 ratio; inhibition, % at 4.98 µM; 360,000 tested, 0.38% active; AID 624267; in the data active = inhibition above about 21%
ANO1 activ – activates or potentiates the mouse TMEM16A chloride channel | Q8BHY3 | HEK293 TMEM16A/YFP-H148Q/I152L, iodide quench fluorescence; active compounds read low | B-score at 10 µM | 340,000 tested, 0.3% active;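 active = fluorescence-ratio B-score plate-corrected deviation score at least 3 library SD below zero, with starting fluorescence score within 5 deviations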;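 also: channel opened by trigger with iodide after compound preincubation; score built on the fluorescence ratio of max minus min over baseline; more negative score means more quench and so TMEM16A activation or potentiation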
MOR ag counter – OPRM1 agonism in mouse HTR2A counterscreen; shares compounds with HTR2A ag; U2OS OPRM1 beta-arrestin PathHunter, luminescence; DMSO 0%, DAMGO 9.3 µM 100%; activation, % at 9.3 µM; 2,300 tested, 5.3% active;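 active = mean activation above the mean of DMSO-only wells plus 3 SD, cut at about 0.5% in these data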
m5-HT2A ag conf – confirmation of mouse HTR2A serotonin receptor agonists; shares compounds with HTR2A ag; CHO-K1 PathHunter beta-arrestin recruitment, luminescence; DMSO 0%, 30 µM serotonin 100%; activation, % at 7.6 µM; 2,300 tested, 19% active; AID 624381;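 active = mean activation across triplicates above the hit threshold derived in the original primary screen, cut at about 15% in these data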
Hits are given with their value; . = inactive; / = no result shown. Rows were chosen to be rich in hits. Some 2.4% of all compounds tested hit in one or more screens of this group.

SMILES	TMEM16A inh	TLR9-MyD88 block	TLR4 MyD88 comp	HTR2A ag	NOD2-RIPK2 inh	ANO1 activ	MOR ag counter	m5-HT2A ag conf
O=C(Nc1nnc(SCc2ccc(F)cc2)s1)c1cnccn1	.	.	.	.	.	.	/	/
CCOC(=O)N1CCN(C(=O)CNC(=O)Cn2cnc3ccccc3c2=O)CC1	.	.	.	.	.	.	/	/
O=C(Nc1ccc(Cl)cc1Cl)c1ccc2ncsc2c1	.	.	/	.	.	/	/	/
CC(C)(C)NC(=O)C(c1ccccc1)n1c(=O)c(-c2ccco2)nc2ccccc21 (configuration not stated)	/	/	/	.	.	/	/	/
CC(/C=N/n1c(-c2ccc(C)cc2)n[nH]c1=S)=C\c1ccco1	.	.	.	.	.	.	/	/
Cc1cccc(N2CCN(C(=S)Nc3ccc4nc(N5CCOCC5)cc(C)c4c3)CC2C)c1 (configuration not stated)	.	.	.	16	.	.	.	.
CCCOc1ccc(NC(=O)c2cc3cc(C)ccc3[nH]2)cc1	.	.	/	.	.	.	/	/
C=CCNC(=O)CN1CCC(c2nc3cc(C)c(C)cc3[nH]2)CC1	.	.	/	.	.	.	/	/
O=C(CSc1nc2c(cnn2-c2ccc(F)cc2)c(=O)[nH]1)N1CCCCC1	.	.	.	15	.	.	.	.
COc1ccc(-c2nc3n(c2C)CCC3)cc1	.	.	/	23	.	.	.	15
O=C(Cc1c(F)cccc1Cl)N1CCN(S(=O)(=O)c2cccc(F)c2)CC1	.	.	/	14	.	.	.	.
Cc1cccc(N2CC(C(=O)OCC(=O)c3ccc(OC(=O)c4cccs4)cc3)CC2=O)c1C (configuration not stated)	.	.	.	.	.	.	/	/
Cc1cc(=O)n2nc(N3CCCC(C(=O)N4CCc5ccccc54)C3)sc2n1 (configuration not stated)	.	.	.	.	.	.	/	/
COc1ccccc1CNC(=O)C[C@H]1CC[C@@H]2[C@H](COC[C@H](O)CN2Cc2ccc3c(c2)OCO3)O1	/	/	/	25	.	/	.	.
COc1ccc(CNC(=O)COC(=O)c2c(-c3c(F)cccc3Cl)noc2C)cc1OC	.	.	.	.	.	.	/	/
O=C(CCc1ccccc1)N=C1SC2CS(=O)(=O)CC2N1Cc1ccccc1 (configuration not stated)	.	.	/	.	.	.	/	/
O=c1[nH]c(=S)n2c(c1-c1ccccc1)OC(CBr)C2 (configuration not stated)	/	.	/	.	.	/	/	/
CC(C)(C)NC(=O)C(c1cc2ccccc2o1)n1c(=O)c(-c2ccco2)nc2ccccc21 (configuration not stated)	/	/	/	16	.	/	.	.
CCn1c(SCC(=O)N(C)C2CCCCC2)nc2cc(S(N)(=O)=O)ccc21	/	.	/	.	.	.	/	/
N#Cc1sc2nc3c(c(-c4ccco4)c2c1N)CCCC3	.	.	.	19	.	.	.	.
COc1cc2c(cc1OC)[C@@H](NC(=O)Cc1ccc(F)cc1)[C@H](OCc1ccccc1)C2	/	.	/	.	.	/	/	/
COc1cc(OC)nc(NC(=O)CS(=O)(=O)c2ccccc2)n1	.	.	.	16	.	.	.	.
Cc1nc(SCC(=O)NCCc2ccc(Cl)cc2)nc(C)c1C	.	.	.	15	.	.	.	.
CC(=O)c1ccc(OCC(O)CN2CCN(CCO)CC2)cc1 (configuration not stated)	.	.	.	17	.	.	.	.
CCCCOc1ccc(C(=O)NCC(=O)NC2CCC(C)CC2)cc1 (configuration not stated)	.	.	/	18	.	.	.	.
SMILES	TMEM16A inh	TLR9-MyD88 block	TLR4 MyD88 comp	HTR2A ag	NOD2-RIPK2 inh	ANO1 activ	MOR ag counter	m5-HT2A ag conf
Cc1ccc2nc(NC(=O)CSCC(=O)Nc3cc(C)on3)sc2c1	/	.	/	18.8	.	.	.	.
CC(=O)Nc1cc(NC(C)=O)cc(C(=O)OCC(=O)c2ccc3c(c2)NC(=O)CO3)c1	.	.	/	20	.	.	.	.
CCc1ccc(OC(C)C(=O)N(Cc2ccco2)C2CCS(=O)(=O)C2)cc1 (configuration not stated)	.	.	/	23	.	.	.	.
Cc1ccccc1NC(=O)Cc1nc(COC(=O)COc2cccc(C)c2C)cs1	.	.	/	15	.	.	.	.
C[C@H](NC(=O)c1ccc(C(C)(C)C)cc1)C(=O)N1CCC2(CC1)NCCc1[nH]cnc12	.	.	/	.	.	.	/	/
COc1ccc(CC(=O)OCC(=O)N2N=C(c3ccccc3)CC2c2ccc(OC)cc2)cc1 (configuration not stated)	.	.	.	.	.	.	/	/
COc1ccc(N(C)C(=O)c2ccc(NC(=O)CCS(=O)(=O)c3cccs3)cc2)cc1	.	.	/	15	.	.	.	.
COC(=O)C1CCN(CCCOc2ccc(CN3CCN(c4ccc([N+](=O)[O-])cc4)CC3)cc2)CC1	.	.	.	25	.	.	.	75
COc1ccc(C(=O)N2CCOC2CNC(=O)C(=O)NCc2ccc(F)cc2)cc1 (configuration not stated)	.	.	/	.	.	.	/	/
CCn1c(=O)c(C(=O)CN2CCN(S(=O)(=O)c3ccc(C)cc3C)CC2)c(N)n(Cc2ccccc2)c1=O	.	.	.	16	.	.	.	.
CCn1c(SCC(=O)NCC2CCCO2)nnc1-c1ccccc1 (configuration not stated)	.	.	.	.	.	.	/	/
COc1ccc(C2=CC(c3sccc3C)n3nnnc3N2)cc1 (configuration not stated)	.	.	.	15.0	.	.	.	.
CCC1=C(OC(=O)N(CC)CC)N2C(=O)OC(=NCC3CC3)[C@]2(C)[C@H]2C1=CC[C@H]1C(=O)N(CC)C(=O)[C@H]12	.	.	/	16	.	.	.	.
Cc1noc(NC(=O)c2ccccc2Cl)c1C#N	.	.	.	.	.	.	/	/
Cc1cc(C)c(C#N)c(OCC2CCCO2)n1 (configuration not stated)	/	/	/	15	.	/	.	.
COc1ccc(-c2csc(Cc3nnc4n3CCCCC4)n2)cc1OC	.	.	.	14.8	.	.	.	.
C[C@@H](NC(=O)c1nc[nH]c1C(=O)NC1CCN(C(=O)OC(C)(C)C)CC1)c1ccccc1	/	.	/	.	.	.	/	/
CSCCC(NC(=O)c1ccc([N+](=O)[O-])cc1Cl)C(=O)OCC(=O)C12CC3CC(CC(C3)C1)C2 (configuration not stated)	.	.	.	.	.	.	/	/
CCCN[C@H]1CCc2nc(N)sc2C1	.	.	/	60	.	.	.	142
COc1ccc(NC(=O)Cc2ccc(Cl)c(Cl)c2)cn1	.	.	.	.	.	.	/	/
Cc1cccc(OCC(O)CN2CCN(c3ccccn3)CC2)c1C (configuration not stated)	.	.	/	19	.	.	.	40
Cc1ccc(Nc2nc(Nc3ccc(C)cc3)nc(SC3=NCCS3)n2)cc1	.	.	.	.	.	.	/	/

Source: PubChem BioAssay (several laboratories)
